Source: PubChem BioAssay AID624481 (The Scripps Research Institute Molecular Screening Center, 2012)
The source made the active and inactive calls. Rule as the data show it: active = inhibition above about 50%; inactive = the rest.

target: Prolyl endopeptidase-like (Mus musculus) (UniProt Q8C167); assay: purified PREPL inhibitors, PREPL inhibitor project, biochemical, gel-based competitive ABPP, fluorescence, HTS hits (AID 624481); conditions: at 20 µM, active compounds read high
Sequence (Q8C167 whole entry, looked up): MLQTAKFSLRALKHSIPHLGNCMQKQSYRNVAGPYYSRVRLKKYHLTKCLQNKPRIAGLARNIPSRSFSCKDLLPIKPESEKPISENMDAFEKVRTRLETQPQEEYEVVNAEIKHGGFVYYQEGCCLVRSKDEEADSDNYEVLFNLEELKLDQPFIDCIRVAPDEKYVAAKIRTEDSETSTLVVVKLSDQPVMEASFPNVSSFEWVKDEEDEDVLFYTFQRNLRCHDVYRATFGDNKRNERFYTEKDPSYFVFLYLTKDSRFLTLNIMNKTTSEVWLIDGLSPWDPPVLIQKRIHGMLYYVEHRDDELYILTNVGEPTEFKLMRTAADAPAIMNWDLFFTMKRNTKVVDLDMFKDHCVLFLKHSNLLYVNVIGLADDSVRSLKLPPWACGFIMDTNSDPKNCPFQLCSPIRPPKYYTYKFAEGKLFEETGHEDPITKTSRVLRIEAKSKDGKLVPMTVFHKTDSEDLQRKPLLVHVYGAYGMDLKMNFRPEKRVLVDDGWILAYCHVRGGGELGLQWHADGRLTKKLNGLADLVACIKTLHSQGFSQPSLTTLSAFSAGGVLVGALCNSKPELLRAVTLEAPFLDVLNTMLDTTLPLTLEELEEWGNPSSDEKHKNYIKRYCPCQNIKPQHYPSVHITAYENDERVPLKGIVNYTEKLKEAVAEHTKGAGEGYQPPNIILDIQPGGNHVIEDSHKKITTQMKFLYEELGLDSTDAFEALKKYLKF

SMILES	inhibition
CN(C)c1ccc(N=C/C=C2\N(C)c3ccccc3C2(C)C)cc1	-78% (inactive)
O=S(=O)(c1ccc(-c2csc(=Nc3ccccc3)n2CCCN2CCOCC2)cc1)N1CCOCC1	57% (active)
Cc1cc(C)c2nc(N3C(=O)C(O)=C(C(=O)c4ccco4)C3c3ccco3)sc2c1 (configuration not stated)	45% (inactive)
CCCOc1ccccc1-n1sc2c(c1=S)-c1cc(OC)cc3c1N(C(=O)C3=O)C2(C)C	-26% (inactive)
c1ccc(N2CCN(c3nc(-c4ccccn4)nc4ccccc34)CC2)cc1	-283% (inactive)
Cc1cccn2c(=O)c3cc(C(=O)NCCc4ccccc4)c(=N)n(CCCn4ccnc4)c3nc12	-33% (inactive)
CC(C)(C)n1cnc2cc(NCc3ccc(Br)cc3)ccc21	-12% (inactive)
C=CC[n+]1c(-c2ccc(Cl)cc2Cl)csc1Nc1ccc(NC(C)=O)cc1	-43% (inactive)
CN1Cc2c(N3CCOCC3)nc3sc(C(=O)c4ccccc4)c(N)c3c2CC1(C)C	-32% (inactive)
Cc1ccc(Nc2nc(NCCO)c3ccccc3n2)cc1C	-33% (inactive)
Cc1ccn2c(Nc3ccc4c(c3)OCO4)c(-c3ccccn3)nc2c1	-41% (inactive)
c1ccc(-c2nc(N3CCCCCC3)c3ccccc3n2)nc1	-104% (inactive)
Nc1nc(-c2ccccc2)c(N=Nc2ccccc2Cl)s1	-9% (inactive)
COc1cccc(C2=CC(c3ccc(N(C)C)cc3)n3nnnc3N2)c1 (configuration not stated)	-95% (inactive)
COc1ccc(C2CC(c3cccc(Cl)c3)n3nc(N)nc3N2)cc1 (configuration not stated)	-29% (inactive)
COc1cccc(C2CC(c3ccc(C)cc3)Nc3nc(N)nn32)c1 (configuration not stated)	-27% (inactive)
O=C(Cc1ccc(Cl)cc1)Nc1ccc(N2CCN(C(=O)c3ccco3)CC2)cc1	-61% (inactive)
CN1CCc2c(sc3c2C(=O)NC(c2cn(Cc4ccccc4)c4ccccc24)N3)C1 (configuration not stated)	7% (inactive)
Cc1ccc(C2=CC(c3ccc(N(C)C)cc3)n3nnnc3N2)cc1 (configuration not stated)	-77% (inactive)

SMILES	inhibition
Nc1nn(-c2ccccc2)c(N)c1N=Nc1cccc(F)c1	0% (inactive)
COc1ccc(N2CCN(c3nc4c(C)cccn4c(=O)c3/C=C(\C#N)C(N)=O)CC2)cc1	-53% (inactive)
CC1CC(C)CN(C(=O)c2ccc3c(c2NCCO)C(=O)c2ccccc2C3=O)C1 (configuration not stated)	7% (inactive)
Nc1c(Cl)ncnc1NN=Cc1ccc2ccccc2n1	-48% (inactive)
CCOc1ccc(Nc2c3ccccc3nc3ccccc23)cc1	-58% (inactive)
Nc1[nH]n2c(=O)c3c(nc2c1N=Nc1ccc(Cl)cc1)CCCC3	-12% (inactive)
O=c1cc(-c2ccc(O)c(O)c2)oc2cc(O[C@@H]3O[C@H](CO)[C@@H](O)[C@H](O)[C@H]3O)cc(O)c12	-12% (inactive)
COc1ccc2cc1Oc1ccc(cc1)CC1c3c(cc(OC)c4c3Oc3cc5c(cc3O4)CCNC5C2)CCN1C (configuration not stated)	-113% (inactive)
COc1ccc(N2CCN(C(=O)c3cn(C4CCCC4)c(=O)c4c3c3ccccc3n4C)CC2)cc1	92% (active)
Cc1ccc2nc(-c3ccccn3)c(NC3CCCC3)n2c1	-23% (inactive)
Cc1ccc(-c2csc(=Nc3cccnc3)n2CCCn2ccnc2)cc1C	-52% (inactive)
O=C1c2c(O)ccc(O)c2C(=O)c2c(NCCNCCO)ccc(NCCNCCO)c21	-46% (inactive)
CCc1ccc(Nc2n[n+](-c3ccccc3)c(-c3ccc(N(CC)CC)cc3)s2)cc1	-100% (inactive)
COc1ccc(C)cc1Nc1n[n+](-c2ccccc2)c(-c2ccc(N(C)C)cc2)s1	-72% (inactive)
C#CCOCCOCCOCCNc1nc(N2CCN(C(=O)[C@H](CCCCN)n3cc([C@@H](N)CC(C)C)nn3)CC2)nc(N2CCN(C(=O)[C@H](Cc3cc4ccccc4[nH]3)n3cc([C@@H](N)Cc4ccc(O)cc4)nn3)CC2)n1	-71% (inactive)
C#CCOCCOCCOCCNc1nc(N2CCN(C(=O)CCCCCCCCCCNC(=O)[C@H](CCCCN)n3cc(CCO)nn3)CC2)nc(N2CCN(C(=O)CCCCCCCCCCNC(=O)[C@H](CCCN=C(N)N)n3cc(C[C@@H](C)CC)nn3)CC2)n1	-34% (inactive)
COc1ccc(NC(=O)c2ccc(-c3ccc(-c4noc(C)n4)cc3C)cc2)cc1N1CCN(C)CC1	-16% (inactive)
CN(CC(=O)Nc1ccccc1Cl)C(=O)c1cccc(S(=O)(=O)N2CCN(Cc3ccccc3)CC2)c1	-6% (inactive)
